The values that follow come from PubChem BioAssay.

Activity calls are given as the source filed them. Unless noted, no rule for the calls is given here.

Assay [1] is described as follows: compound effects on lung adenocarcinoma cell viability – A549, calcein-AM fluorescence, 48 h, basal, profiling panel (AID 1162). Also: test concentration not given here. To be noted: higher = more signal.
A short description of assay [2]: compound effects on differentiated 3T3-L1 adipocyte viability – cell-based, 3T3-L1 adipocytes, calcein-AM fluorescence, 48 h, basal, profiling panel (AID 1163). Also: test concentration not given here. To be noted: 3T3-L1 adipocytes viability, higher = more signal.
The nature of assay [3]: compound effects on hepatocellular carcinoma cell viability – HepG2, calcein-AM fluorescence, 48 h, basal, profiling panel (AID 1164). Also: test concentration not given here. To be noted: higher = more signal.
Assay [4] is described as follows: compound effects on multiple myeloma cell viability – MM1S, calcein-AM fluorescence, 48 h, basal, profiling panel (AID 1165).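 Also: viability of MM1S multiple myeloma cells under basal unstimulated conditions; test concentration not given here.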 Particulars: higher = more signal.
Assay [5] in a line: calcein-AM signal in unstimulated myeloma cells – cell-based, calcein-AM fluorescence, 48 h, PK04 Diversity Set, profiling panel (AID 1166).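 Also: cells grown under basal conditions without added stimulus; test concentration not given here.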 To be noted: RPMI8226 myeloma viability, higher = more signal.
Assay [6] in a line: JC-1 mitochondrial signal, unstimulated HepG2 cells – cell-based, JC-1 fluorescence, 24 h, 100 nL compound, profiling panel (AID 1167). Also: test concentration not given here. Particulars: HepG2 mitochondrial potential, higher = more signal.
Assay [7] in a line: JC-1 mitochondrial signal, unstimulated adipocytes – cell-based, JC-1 fluorescence, 3T3-L1 adipocytes, 24 h, 100 nL compound, profiling panel (AID 1168). Also: test concentration not given here. Particulars: JC-1 mitochondrial fluorescence, higher = more signal, called active from +8 up or from −8 down.
The nature of assay [8]: JC-1 mitochondrial signal, unstimulated myeloma cells – cell-based, JC-1 fluorescence, RPMI8226, 24 h, 100 nL compound, profiling panel (AID 1169). Also: test concentration not given here. To be noted: JC-1 mitochondrial potential fluorescence, higher = more signal.
Assay [9] is described as follows: JC-1 mitochondrial signal, unstimulated MM1S myeloma – cell-based, JC-1 fluorescence, 24 h, 100 nL compound, profiling panel (AID 1170). Also: test concentration not given here. Particulars: MM1S mitochondrial potential, higher = more signal.
Assay [10] in a line: resazurin metabolic signal in A549 cells – cell-based, resazurin fluorescence, 24 h, PK04 Diversity Set, profiling panel (AID 1171). Also: test concentration not given here. To be noted: A549 viability, higher = more signal, called active from +8 up or from −8 down.
Assay [11] can be described thus: resazurin metabolic signal in HepG2 cells – cell-based, resazurin fluorescence, 24 h, PK04 Diversity Set, profiling panel (AID 1172). Also: test concentration not given here. To be noted: HepG2 viability, higher = more signal.
A short description of assay [12]: budding yeast growth changes without added modifier – OD600, strain BY4716, 24 h, basal condition, primary screen (AID 1173). To be noted: S. cerevisiae BY4716 growth, OD600, 24 h; higher = more signal, called active from +8 up or from −8 down.
The nature of assay [13]: viability profiling in MM1S myeloma cells – cell-based, resazurin fluorescence, basal, 24 h, PK04 Diversity Set, profiling panel (AID 1174). Also: test concentration not given here. To be noted: higher = more signal, called active from +8 up or from −8 down.
Assay [14] has as its target Dihydroorotate dehydrogenase (quinone), mitochondrial (Plasmodium falciparum (isolate 3D7)) (UniProt Q08210). Briefly: inhibition of P. falciparum DHODH – biochemical, C-terminal His tag, absorbance 600 nm, primary screen (AID 1175).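 Also: recombinant parasite enzyme with a five histidine tag at its C terminus; test concentration not given here.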 Particulars: PfDHODH enzyme, DCIP absorbance 600 nm; higher = more signal, called active from +8 up or from −8 down.
Assay [15] can be described thus: inhibition of PAO1 biofilm formation – strain PAO1, LB-PBS medium, absorbance 600 nm, primary screen (AID 1176). Also: test concentration not given here. To be noted: P. aeruginosa PAO1 growth/biofilm, A600, 12 h; higher = more signal.
The nature of assay [16]: growth modulation of vineyard yeast isolate – strain RM11-1a, OD600, basal, 24 h, primary screen (AID 1177).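 Also: cultures grown under basal conditions with no added stressor; test concentration not given here.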 To be noted: S. cerevisiae RM11-1a growth, OD600, 24 h; higher = more signal, called active from +8 up or from −8 down.
The nature of assay [17]: growth of efflux-deficient E. coli DRC39 – strain DRC39, OD650, 24 h, E. coli filamentation inducers, primary screen (AID 1178).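 Also: growth measured as culture turbidity by optical density at 650 nm; test concentration not given here.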 To be noted: E. coli DRC39 acrAB, higher = more signal, called active from +8 up or from −8 down.
The nature of assay [18]: growth of efflux-deficient E. coli DRC39 – strain DRC39, OD650, 48 h, E. coli filamentation inducers, primary screen (AID 1179).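 Also: screen aims at cell division blockers that make cells filament.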 To be noted: E. coli DRC39 delta-acrAB growth, higher = more signal, called active from +8 up or from −8 down.
A short description of assay [19]: viability profiling in RPMI8226 myeloma cells – cell-based, resazurin fluorescence, basal, 24 h, PK04 Diversity Set, profiling panel (AID 1180).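 Also: RPMI8826 multiple myeloma cell line at 5000 cells per well; test concentration not given here.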 Particulars: higher = more signal.
Assay [20] addresses E3 ubiquitin-protein ligase XIAP (Homo sapiens) (UniProt P98170). Briefly: small molecules binding XIAP protein – biophysical, small-molecule microarray, fluorescence 635 nm, primary screen (AID 1181).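 Also: score merges 667 nm emission and signal to noise over triplicate slides.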 Particulars: higher = more signal.

Dihydroorotate dehydrogenase (quinone), mitochondrial (Plasmodium falciparum (isolate 3D7)), sequence (Q08210 whole entry, looked up): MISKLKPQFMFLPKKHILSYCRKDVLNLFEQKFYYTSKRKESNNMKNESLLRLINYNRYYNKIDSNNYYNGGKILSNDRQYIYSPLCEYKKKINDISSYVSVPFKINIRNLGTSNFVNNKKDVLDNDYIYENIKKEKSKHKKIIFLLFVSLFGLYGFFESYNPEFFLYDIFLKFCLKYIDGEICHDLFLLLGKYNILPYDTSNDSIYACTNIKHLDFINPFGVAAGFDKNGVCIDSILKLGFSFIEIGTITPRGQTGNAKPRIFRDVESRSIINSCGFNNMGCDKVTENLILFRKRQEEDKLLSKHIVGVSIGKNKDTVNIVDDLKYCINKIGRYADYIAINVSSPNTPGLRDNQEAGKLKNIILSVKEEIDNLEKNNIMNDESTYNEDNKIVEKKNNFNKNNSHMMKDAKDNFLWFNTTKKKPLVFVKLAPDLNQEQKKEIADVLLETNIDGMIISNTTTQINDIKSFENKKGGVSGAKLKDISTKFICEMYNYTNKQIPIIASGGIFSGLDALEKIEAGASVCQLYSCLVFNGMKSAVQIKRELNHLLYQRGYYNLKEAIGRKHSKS
E3 ubiquitin-protein ligase XIAP (Homo sapiens), sequence (P98170 whole entry, looked up): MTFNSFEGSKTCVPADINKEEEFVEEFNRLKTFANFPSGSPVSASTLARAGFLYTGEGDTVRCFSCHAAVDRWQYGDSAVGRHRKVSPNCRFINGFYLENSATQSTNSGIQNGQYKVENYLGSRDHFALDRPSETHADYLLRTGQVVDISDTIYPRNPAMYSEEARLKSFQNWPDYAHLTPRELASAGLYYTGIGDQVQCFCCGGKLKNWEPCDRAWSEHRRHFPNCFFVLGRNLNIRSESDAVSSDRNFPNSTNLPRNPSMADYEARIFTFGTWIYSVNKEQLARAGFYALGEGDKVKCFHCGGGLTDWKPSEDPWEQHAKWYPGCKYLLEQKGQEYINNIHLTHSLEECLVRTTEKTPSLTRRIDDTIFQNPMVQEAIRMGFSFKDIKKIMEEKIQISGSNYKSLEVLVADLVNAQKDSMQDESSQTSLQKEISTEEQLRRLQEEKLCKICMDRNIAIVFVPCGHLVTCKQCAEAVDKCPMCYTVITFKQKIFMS

With `CN(C)C(=O)[C@]1(CCC(=O)OC(C)(C)C)N=C(c2ccc(OCCCO)cc2)O[C@@H]1c1ccccc1N=[N+]=[N-]`, the z-score is 0.0413 in assay [1]; 0.473 in assay [2]; 0.333 in assay [3]; -0.629 in assay [4]; 0.0141 in assay [5]; 2.25 in [6]. For the same compound, the z-score in [7] was 2.52 (inactive); in [8], -0.568; in [9], -0.325; in assay [10] it was 1.84 (inactive); in [11], 1.49; in [12] it was 0.192 (inactive). Also, the z-score in assay [13] is -0.556 (inactive); in assay [15] it was -0.758 (inactive); in [16], 1.61 (inactive); in assay [17] it was 0.752 (inactive); in assay [18] it was 0.701 (inactive); in assay [19], 0.407. For the same compound, the composite z-score in assay [14] was 0.565 (inactive); in [20], 0.0317.

Take `[N-]=[N+]=NCc1ccccc1[C@@H]1OC(c2ccc(OCCCO)cc2)=N[C@]1(Cc1ccccc1N=[N+]=[N-])C(=O)NCc1ccccc1`: the z-score was 0.103 in assay [1]; 0.0085 in [2]; -0.829 in assay [3]; -0.466 in assay [4]; 0.22 in [5]; 1.47 in assay [6]. Further, the z-score in [7] was -0.385 (inactive); in [8], -0.749; in [9], -1.37; in [10] it was -0.234 (inactive); in [11], 0.206; in assay [12] it was 1.15 (inactive). Further, the z-score in assay [13] was -0.0978 (inactive); in assay [15], 0.603 (inactive); in assay [16], 1.27 (inactive); in assay [17], -0.954 (inactive); in assay [18], -1.96 (inactive); in assay [19] it was -1.46. Further, the composite z-score in assay [14] is 0.139 (inactive); in [20], 0.0852.

With `COc1ccc(C(=O)Nc2cccc(CN3C(=O)[C@@]4(O[C@@H](CCn5cc(CCO)nn5)[C@H]([Si](C)(C)c5ccc(OC)cc5)[C@H]4C)c4ccccc43)c2)cc1`, the z-score in assay [1] is -1.31; in assay [2], -0.599; in assay [3], -4.58; in assay [4], -2.88; in assay [5], -4.33; in assay [6], 0.254. Also, the z-score is 0.285 (inactive) in assay [7]; -0.136 in assay [8]; -2.3 in assay [9]; -4.55 (inactive) in [10]; -5.75 in assay [11]; -6.12 (inactive) in [12]. Moreover, the z-score in assay [13] was -9.07 (active); in [15], 0.769 (inactive); in assay [16] it was 3.1 (inactive); in [17] it was 1.7 (inactive); in assay [18], 0.633 (inactive); in [19] it was -6.23. Also, the composite z-score in assay [14] is 1.42 (inactive); in [20], 0.126.

For `Cc1ccc(S[C@]2(C(=O)NCc3ccccc3)CC(=O)N(Cc3ccccc3Cl)[C@@H]2c2ccc(CO)cc2I)cc1`, the z-score in assay [1] is 0.34; in [2], 1.13; in [3] it was -0.0653; in assay [4], -1.73; in assay [5] it was -1.65; in [6] it was -0.44. For the same compound, the z-score is 0.376 (inactive) in assay [7]; -0.0557 in [8]; -2.15 in assay [9]; 1.6 (inactive) in assay [10]; 1.21 in [11]; -3.45 (inactive) in assay [12]. Moreover, the z-score in assay [13] is -3.03 (inactive); in assay [15] it was 0.531 (inactive); in assay [16], -1.07 (inactive); in [17], 0.321 (inactive); in assay [18] it was 0.439 (inactive); in assay [19], -2.02. Further, the composite z-score was -1.82 (inactive) in assay [14] and -0.136 in [20].

Take `C=CCC(OC(C)=O)[C@@H]1[C@@H](N(Cc2cc3ccccc3o2)C(=O)c2ccc(C)cc2)c2cc(OCCCO)ccc2N1C(=O)c1ccc2ccccc2c1` (stereo not given in full): the z-score in assay [1] is 1.37; in assay [2] it was 0.595; in [3] it was 1.89; in [4], 1.14; in [5] it was 0.671; in assay [6], 2.27. Further, the z-score is -0.409 (inactive) in [7]; 0.33 in assay [8]; 0.748 in assay [9]; 1.43 (inactive) in assay [10]; 0.792 in [11]; -0.195 (inactive) in assay [12]. Also, the z-score in assay [13] is 0.951 (inactive); in assay [15], -0.583 (inactive); in assay [16], 0.0749 (inactive); in [17], 0.786 (inactive); in [18], 1.02 (inactive); in assay [19], 1.72. Besides, the values for the composite z-score in [14] and in assay [20] were -0.375 (inactive) and 0.0015, respectively.
